Screening data: PubChem, The Scripps Research Institute Molecular Screening Center
TEAD-YAP inh: TEAD-YAP interaction inhibition, primary screen, TEAD-YAP interaction inhibitor project, luminescence, HEK-TIYL cells | TEAD-Gal4/YAP UAS-luciferase luminescence | inhibition, % at 9.12 µM | 640,000 compounds, 1.4% hits | AID 1259422, 2018; in the data active means inhibition above about 32%
FBW7 act: FBW7 E3 ligase activators, primary screen, biochemical, AlphaScreen, human. F-box/WD repeat-containing protein 7 (Homo sapiens), Q969H0. normalized activity (activation), % at 26.1 µM. AlphaScreen FBW7–phospho-cyclin E peptide binding, activator screen. 650,000 compounds, 0.13% hits; in the data active means normalized activity above about 1.9%;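 further: purified mutant Fbw7 with reduced substrate affinity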
Target sequence (Q969H0 whole entry, looked up): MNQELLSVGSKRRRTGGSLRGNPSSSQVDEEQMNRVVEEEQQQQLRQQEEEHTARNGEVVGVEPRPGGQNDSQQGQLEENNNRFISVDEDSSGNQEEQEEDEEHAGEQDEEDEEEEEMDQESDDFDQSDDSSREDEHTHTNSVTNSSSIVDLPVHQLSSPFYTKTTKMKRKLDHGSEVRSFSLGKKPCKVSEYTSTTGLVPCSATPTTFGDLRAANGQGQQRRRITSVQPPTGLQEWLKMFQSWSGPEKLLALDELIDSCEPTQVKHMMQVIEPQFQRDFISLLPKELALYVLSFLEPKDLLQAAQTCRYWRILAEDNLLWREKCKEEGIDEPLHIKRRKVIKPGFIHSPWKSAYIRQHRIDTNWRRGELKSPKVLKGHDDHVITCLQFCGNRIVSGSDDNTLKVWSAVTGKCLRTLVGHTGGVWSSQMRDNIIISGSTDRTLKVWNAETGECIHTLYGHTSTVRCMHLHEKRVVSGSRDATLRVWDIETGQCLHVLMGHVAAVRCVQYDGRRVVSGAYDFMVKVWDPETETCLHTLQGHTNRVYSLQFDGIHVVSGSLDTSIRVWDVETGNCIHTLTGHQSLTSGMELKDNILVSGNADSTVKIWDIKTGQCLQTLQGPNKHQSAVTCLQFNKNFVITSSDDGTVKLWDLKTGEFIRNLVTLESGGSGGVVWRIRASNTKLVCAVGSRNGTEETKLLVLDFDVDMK
MITF inh: MITF inhibitors, primary screen, biochemical, AlphaScreen, human | AlphaScreen MITF homodimerization, bead proximity signal | Microphthalmia-associated transcription factor (Homo sapiens), O75030 | inhibition, % at 2.6 µM | 650,000 compounds, 0.91% hits | AID 1259374, 2018; in the data active means inhibition above about 50%
GPR151 activ: activators of human GPR151, primary screen, cell-based, PathHunter beta-arrestin, luminescence; PathHunter beta-arrestin GPR151 cells; 650,000 compounds, 1% hits; activation, % at 11.2 µM; in the data active means activation above about 4.9%
GPR151 conf act: GPR151 activators, triplicate retest, confirmation, cell-based, PathHunter beta-arrestin, luminescence; activation, % at 11.2 µM; 6,700 tested, under 10 active; shares compounds with GPR151 activ; GPR151 PathHunter beta-arrestin cells, 90 min; % of EA-reagent control over plate median;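 active means mean percent activation across replicates above the confirmation screen cutoff of 4.91%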
GPR119 counter: GPR119 activators in beta-arrestin cells, counter-screen for GPR151 activator project, cell-based, PathHunter beta-arrestin, luminescence, triplicate. AID 1508611, 2020. 90 min; 0 = compound-well median, 100 = enzyme-acceptor control. 6,700 compounds, 0.3% hits. shares compounds with GPR151 activ. activation, % at 11.2 µM;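 active means mean percent activation in the counterscreen above 29.09%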;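 further: counterscreen on off-target GPR119 to flag nonselective hits from the GPR151 activator screen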
Numbers stand for hits; – = inactive; · = no result given; ! = not active in a repeat. Sampled rows, rich in hits. Any-hit rate of the full collection: about 3.5%.

SMILES	TEAD-YAP inh	FBW7 act	MITF inh	GPR151 activ	GPR151 conf act	GPR119 counter
CC(C)CCNC(=O)c1ccc(N(Cc2ccccc2Cl)S(C)(=O)=O)cc1	–	–	–	7.9	–	–
Cc1cc2ccccc2n1CCNC(=O)c1ccc(Br)cc1	–	–	–	5.0	–	–
O=[N+]([O-])c1ccc(C2Nc3ccccc3S(=O)(=O)N2Cc2ccccc2)cc1 (stereo not drawn)	–	–	–	6.7	–	–
CN(Cc1ccccc1)C(=O)Cn1cc2c(n1)CCCC2	–	–	–	–	·	·
CC1=C(C(=O)Nc2cccc(C)n2)C(c2ccc(C)cc2)C2=C(CC(C)(C)CC2=O)N1 (stereo not drawn)	–	–	–	6.9	–	–
Cc1ccccc1C(=O)n1cnc2cc([N+](=O)[O-])ccc21	–	–	–	7.1	–	–
NC(=O)CSc1nc(SCC(N)=O)c2c3c(sc2n1)CCC3	–	–	–	–	·	·
NS(=O)(=O)c1ccc(NC(=O)COc2ncnc3scc(-c4ccccc4)c23)cc1	–	–	–	5.5	–	–
O=C(c1cnn2c1NC(c1cccs1)CC2C(F)(F)F)N1CCc2ccccc2C1 (stereo not drawn)	–	–	–	5.5	–	–
Cc1cc(NC(=O)c2cc(-c3ccccc3O)no2)nn1CC(=O)N1CCOCC1	–	–	–	5.6	–	–
CCOC(=O)C1=C(C)NC2=C(C(=O)CC(C)(C)C2)C1c1ccc(OC)c(OC)c1OC (stereo not drawn)	–	–	–	12!	–	–
Cc1ccc(NC(=S)NC(=O)c2cccc([N+](=O)[O-])c2)nc1	–	–	–	–	·	·
C=CCNC(=O)NC(=O)COC(=O)/C(C#N)=C/c1ccc(N(C)C)cc1	–	–	–	–	·	·
O=C1/C(=C/c2c(F)cccc2Cl)SC(=S)N1C1CCS(=O)(=O)C1 (stereo not drawn)	–	–	–	–	·	·
N#CC1=C(SCC(=O)Nc2ccc(Br)cc2)NC(=O)CC1c1ccc(Cl)cc1 (stereo not drawn)	–	–	–	–	·	·
CC(C)N(C)Cc1nnnn1CC(=O)NCC(c1ccccc1)c1ccccc1	–	–	–	–	·	·
O=C(NCCSC1CCCCC1)Nc1ccccc1	–	–	–	5.1	–	–
COc1cc(/C=N/NC(=O)c2cc(Br)ccc2OC(C)C)ccc1O	–	–	–	–	·	·
COc1ccccc1CNC(=O)c1cnn2c(C)c(Cc3ccc(C)cc3)c(C)nc12	–	–	–	5.6	–	–
CCc1noc(C)c1C(=O)OC(C)C(=O)Nc1c(C)n(C)n(-c2ccccc2)c1=O (stereo not drawn)	–	–	–	–	·	·
CCOC(=O)c1c(-c2ccc(F)cc2)csc1NC(=O)CN1CCOCC1	–	–	–	–	·	·
CS(=O)(=O)N1CCN(c2ccc(C(=O)N3CCOCC3)cc2[N+](=O)[O-])CC1	–	–	–	7.6	–	–
COc1ccc(-c2nnc(-c3ccccc3)n2-c2cccnc2)cc1	–	–	–	–	·	·
Clc1nc(NCc2ccccc2)c2ncn(-c3ccccc3)c2n1	–	–	–	5.0	–	–
CC(NC(=O)Nc1ccc(Cl)cc1)c1nc(-c2cccnc2)n[nH]1 (stereo not drawn)	–	–	–	–	·	·
SMILES	TEAD-YAP inh	FBW7 act	MITF inh	GPR151 activ	GPR151 conf act	GPR119 counter
O=C(Nc1cccnc1)c1ccc(Cl)c(Cl)c1	–	–	–	–	·	·
Cn1cc(CN2CCCC(CNC(=O)c3cccc(C(F)(F)F)c3)C2)cn1 (stereo not drawn)	–	–	–	–	·	·
Nc1ccn([C@@H]2O[C@H](CO)[C@@H](O)C2(F)F)c(=O)n1	–	–	–	8.7!	–	–
O=C1NC(c2ccccc2O)C(C(=O)c2ccccc2)C(O)(C(F)(F)F)N1 (stereo not drawn)	–	–	–	–	·	·
Cc1ccc(Nc2nc(N3CCOCC3)nc3c2cnn3C)c(C)c1	–	–	–	5.4	–	–
CCCCOc1ccc(-c2cc(C(=O)OC)c3ccccc3n2)cc1	–	–	–	7.5	–	–
COCCNC(=O)[C@@H]1C[C@@H](NCC2=CC[C@H]3C[C@@H]2C3(C)C)CN1Cc1ccc(Cl)cc1	–	–	–	–	·	·
COc1ccc(-c2noc(CN(C(=O)c3ccc(OC)c([N+](=O)[O-])c3)C(C)C)n2)cc1	–	–	–	–	·	·
CCCN1CCC(=NNC(=O)c2ccc(Cl)cc2Cl)CC1	–	–	–	4.9	–	–
N#CC1=C(N)N(c2ncn[nH]2)C2=C(C(=O)CC(c3ccccc3)C2)C1c1cccc(Cl)c1 (stereo not drawn)	–	–	–	–	·	·
CCOC(=O)N1CCN(c2cc(N3CCN(C)CC3)c(F)cc2[N+](=O)[O-])CC1	–	–	–	8.3	–	–
Cc1ccc(C2CC(c3cccs3)=NN2C(=O)CSc2nnc(CNC(=O)c3ccco3)n2-c2ccc(Br)cc2)cc1 (stereo not drawn)	–	–	–	–	·	·
Cc1cc(Nc2ccc(N3CCOCC3)cc2)nc(Nc2ccc(-n3ccnc3)cc2)n1	99	–	–	8.9	–	63
O=C1c2ccc([N+](=O)[O-])cc2C(=O)N1c1ccc(Cl)c(Cl)c1	–	–	–	6.9	–	–
Cn1ccnc1CN1CCC(Oc2ccc(C(=O)NCc3ccncc3)cc2)CC1	–	–	–	5.2	–	–
CCOc1ccccc1NC(=O)CN1CCN(c2nccn2-c2ccc(C)cc2)CC1	–	–	–	8.0	–	–
Oc1c(C(Nc2ncccn2)c2ccco2)ccc2cccnc12 (stereo not drawn)	–	–	–	–	·	·
CC(C)(C)NC(=O)Cn1nc(C(=O)O)c2ccccc2c1=O	–	–	–	5.9	–	–
Nc1nc(Nc2ccc(-n3ccnc3)cc2)nc2c1ncn2-c1ccsc1	–	–	–	–	·	·
COc1cc(C(=O)N2CCCCC2)cc(Cl)c1OC	–	–	–	6.8	–	–
COc1ccc(-c2nnc(SCC(=O)Nc3ccc(C(=O)O)cc3)nc2-c2ccc(OC)cc2)cc1	–	–	–	–	·	·
CCOC(=O)Cn1c(=NC(=O)c2cc(=O)c3ccccc3o2)sc2cc(F)ccc21	–	–	–	5.1	–	–
CC(=O)C1=C(C)NC(SCC(N)=O)=C(C#N)C1c1cccc([N+](=O)[O-])c1 (stereo not drawn)	–	–	–	9.3	–	–
CCOC(=O)c1c(C)n(CCO)c2cc(O)cc(C)c12	–	–	–	–	·	·
CCOC(=O)N1CCN(C(=O)Cn2nnnc2CN(C)C(C)C)CC1	–	–	–	5.2	–	–
CC(CC(=O)N1CCN(c2ccc(F)cc2)CC1)c1ccccc1 (stereo not drawn)	–	–	–	11	–	–
COc1ccc(NC(=O)C(C)Oc2ccc3oc(=O)cc(C)c3c2)cc1 (stereo not drawn)	–	–	–	–	·	·
